Reference: the supplement of paper PMC3545927
This is one part of the list. No count for the full screen is at hand.

Target: furin, P09958
Test: furin cleavage Z-score vs untreated control; higher = more cleavage, active = 3.5 or more, inactive = 1 or less, 8 variable residues between constant flanks
Outline: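 Peptides 8 residues long, fused to a cDNA oligonucleotide, were fixed to magnetic beads by the N-terminus and exposed to purified furin. The 0.01 ml reactions contained 50 mM HEPES pH 7.5 with CaCl2 and NaCl at 1:10 enzyme:substrate and ran 7.5, 15 or 30 min. For the cleavage Z-score, log counts of sequenced released DNA were compared with furin-free reactions, lowess-adjusted and scaled by median absolute deviation.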

Chain of furin, P09958 (P09958 whole entry): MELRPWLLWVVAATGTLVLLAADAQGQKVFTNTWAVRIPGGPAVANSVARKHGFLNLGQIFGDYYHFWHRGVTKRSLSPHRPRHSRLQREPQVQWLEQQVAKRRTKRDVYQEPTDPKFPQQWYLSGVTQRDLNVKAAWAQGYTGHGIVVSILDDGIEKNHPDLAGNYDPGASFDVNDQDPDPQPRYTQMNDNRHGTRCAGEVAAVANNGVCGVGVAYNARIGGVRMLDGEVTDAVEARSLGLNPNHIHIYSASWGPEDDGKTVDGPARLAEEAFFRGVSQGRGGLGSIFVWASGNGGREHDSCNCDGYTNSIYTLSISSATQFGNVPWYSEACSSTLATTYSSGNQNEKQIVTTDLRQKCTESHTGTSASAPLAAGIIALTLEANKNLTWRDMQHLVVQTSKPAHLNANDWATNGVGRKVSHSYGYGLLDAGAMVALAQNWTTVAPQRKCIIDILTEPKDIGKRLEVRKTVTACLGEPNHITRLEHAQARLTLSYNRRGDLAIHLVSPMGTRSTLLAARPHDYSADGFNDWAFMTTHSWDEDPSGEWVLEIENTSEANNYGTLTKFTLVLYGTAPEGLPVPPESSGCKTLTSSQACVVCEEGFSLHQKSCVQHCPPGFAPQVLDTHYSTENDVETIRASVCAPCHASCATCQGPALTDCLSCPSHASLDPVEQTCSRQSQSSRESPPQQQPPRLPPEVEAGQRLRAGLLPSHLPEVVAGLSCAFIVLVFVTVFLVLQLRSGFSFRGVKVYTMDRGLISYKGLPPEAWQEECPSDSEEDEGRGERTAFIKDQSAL

Sequence | furin cleavage Z-score (7.5 min) | furin cleavage Z-score (15 min) | furin cleavage Z-score (30 min)
CARRRRTAILAGNASASA [FS-2799] | 5.32 (active) | 8.15 (active) | 8.93 (active)
CARRRRKVLAAGNASASA [FS-2181] | -0.244 (inactive) | 1.09 | 1.13
CARRRRRTAIAGNASASA [FS-2080] | 4.79 (active) | 6.3 (active) | 6.06 (active)
CARRRRTALAAGNASASA [FS-2800] | 7.39 (active) | 9.46 (active) | 7.26 (active)
CARRRRTAFAAGNASASA [FS-2798] | 5.77 (active) | 8.03 (active) | 7.17 (active)
CAAARVTAILAGNASASA [HC1131] | 0.0621 (inactive) | 1.08 | -0.5 (inactive)
CALTHIDAHFAGNASASA [HC943] | -1.16 (inactive) | -1.18 (inactive) | -0.971 (inactive)
CARATRARRAAGNASASA [FS-82] | 10.6 (active) | 10.6 (active) | 7.6 (active)
CAGLPVSARRAGNASASA [HC660] | -1.44 (inactive) | -0.486 (inactive) | -0.384 (inactive)
CARKTRSARRAGNASASA [FS-2040] | 7.75 (active) | 10.4 (active) | 8.66 (active)
CAGWKRARRAAGNASASA [FS-246] | 10.7 (active) | 11 (active) | 9.68 (active)
CARKTRSHTAAGNASASA [FS-3225] | 4.24 (active) | 5.12 (active) | 4.27 (active)
CALLGCIITSAGNASASA [HC680] | -0.345 (inactive) | -1.06 (inactive) | -1.24 (inactive)
CANREVPCHRAGNASASA [HC2441] | 1.82 | -0.276 (inactive) | 0.432 (inactive)
CAEVVTSTNVAGNASASA [HC2241] | 0.759 (inactive) | 0.285 (inactive) | 0.157 (inactive)
CAITGHVKNGAGNASASA [HC1178] | -0.0306 (inactive) | -2.29 (inactive) | -0.221 (inactive)
CAGIQYLAGLAGNASASA [HC1046] | 0.778 (inactive) | 0.268 (inactive) | 0.333 (inactive)
CARKKKVWDYAGNASASA [FS-2424] | 0.95 (inactive) | -1.66 (inactive) | -0.314 (inactive)
CARRHRATRKAGNASASA [FS-1266] | 7.21 (active) | 8.97 (active) | 6.15 (active)
CARKTRARRAAGNASASA [FS-489] | 11.1 (active) | 11.3 (active) | 9.01 (active)
CARFDRIAHTAGNASASA [FS-2552] | 0.362 (inactive) | -0.331 (inactive) | 0.407 (inactive)
CARRHRARRAAGNASASA [FS-1265] | 12.1 (active) | 11 (active) | 9.18 (active)
CARRKKEVRKAGNASASA [FS-2449] | -0.452 (inactive) | -0.724 (inactive) | 1.33

Sequence | furin cleavage Z-score (7.5 min) | furin cleavage Z-score (15 min) | furin cleavage Z-score (30 min)
CARRHEKKRKAGNASASA [FS-1653] | -1.27 (inactive) | -0.15 (inactive) | -1.21 (inactive)
CARFFRYLHTAGNASASA [FS-2920] | -0.737 (inactive) | -1.73 (inactive) | 0.025 (inactive)
CARKTRSTHTAGNASASA [FS-3226] | 10.5 (active) | 11.5 (active) | 7.23 (active)
CAFCALARKMAGNASASA [HC621] | 0.374 (inactive) | 0.367 (inactive) | 0.832 (inactive)
CAQDVVCCSMAGNASASA [HC2122] | -0.38 (inactive) | -0.828 (inactive) | -1.79 (inactive)
CALLFNILGGAGNASASA [HC1064] | -0.771 (inactive) | -1.63 (inactive) | -1.52 (inactive)
CATAHRIKRAAGNASASA [FS-383] | 9.97 (active) | 8.71 (active) | 6.96 (active)
CAERKRIKRAAGNASASA [FS-650] | 9.45 (active) | 8.85 (active) | 7.6 (active)
CAERKRECQLAGNASASA [FS-1670] | 0.036 (inactive) | 1.4 | -0.462 (inactive)
CADLGRAKRFAGNASASA [FS-225] | 6.94 (active) | 8.17 (active) | 9.16 (active)
CARSGRHVVFAGNASASA [FS-3079] | -0.951 (inactive) | 0.442 (inactive) | 1.42
CARPRRFMDLAGNASASA [FS-3163] | 0.819 (inactive) | 0.127 (inactive) | 1.71
CARSGRAKRFAGNASASA [FS-1271] | 10.1 (active) | 10.5 (active) | 11.1 (active)
CARPARLHRFAGNASASA [FS-1065] | -0.918 (inactive) | 0.964 (inactive) | 0.792 (inactive)
CAHERRMKRFAGNASASA [FS-791] | 10 (active) | 11.5 (active) | 9.74 (active)
CARSGRGPFGAGNASASA [FS-1925] | -0.792 (inactive) | -2.29 (inactive) | -0.384 (inactive)
CARPRRAKRFAGNASASA [FS-1069] | 9.54 (active) | 11 (active) | 9.13 (active)
CAKFPGGGQIAGNASASA [HC172] | -2.08 (inactive) | 0.112 (inactive) | -2.19 (inactive)
CAELTTPCSGAGNASASA [HC1965] | -0.879 (inactive) | -0.537 (inactive) | -1 (inactive)
CAENLETTMRAGNASASA [HC760] | 0.652 (inactive) | 0.35 (inactive) | 0.0456 (inactive)
CADPERRKRFAGNASASA [FS-985] | 4.94 (active) | 7 (active) | 7.37 (active)
CATHFFSVLIAGNASASA [HC1584] | -0.934 (inactive) | -0.739 (inactive) | -0.913 (inactive)
